Screening data from PubChem BioAssay.
SARS PLpro yeast: inhibitors of SARS-CoV papain-like protease in yeast; 0.19% of 330,000 active; S. cerevisiae expressing SARS-CoV PLpro, growth rescue; Potency, µM (doses to about 32.9 µM), for inactives: top-dose activity, positive = growth rescue, most hits filed as activators; calls by dose curve; also: 0% is about no effect; nearly all actives have a fitted effect of over 55% in size
Sm TGR block: blocks Schistosoma mansoni thioredoxin glutathione reductase; AID 485364; Q962Y6; 3% of 360,000 active; Potency, µM (doses to about 114 µM), without a hit: at the highest dose activity change, negative = inhibition, most hits filed as inhibitors; purified TGR, DTNB reduction, TNB absorbance 405 nm; active = well fitted inhibition curve with a large enough effect; inconclusive = small, poorly fitted or top-dose-only effect; inactive = no such curve, though single readings can be large or run the other way; also: % is scaled to controls: 0 for no effect and ±100 for the full control effect; nearly all actives have a fitted effect of over 60% in size
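Kinetic colorimetric format: TGR-catalysed, NADPH-driven DTNB reduction monitored via TNB absorbance. Enzyme dispensed at 20 nM; compound exposure 15 min at room temperature before reaction start.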
* marks the source's active call; other numbers are inactive results; ? = inconclusive; . = no result shown; ! = not confirmed by another sample; [ ] = dose if it differs, or a comment. A selection: hits, their analogues and other compounds. The true share with any hit is near 3%. Potency is read from the fitted curve at half-maximal effect.

SMILES | SARS PLpro yeast | Sm TGR block
Cc1cccc(N2CCN(C(=O)c3noc4c3COc3ccc(C)cc3-4)CC2C)c1 (centres undefined) | 0% | 5.6µM*!
COc1ccc(-c2noc(CSc3nc4ccccc4[nH]3)n2)cc1OC | . | 0%
Cc1cc(C)c(NC(=O)CSc2nnc(-c3ccncc3)n2Cc2ccco2)c(Cl)c1 | 11% | 22µM*
CC(=O)N1CCCC1c1nc2ccccc2n1Cc1ccccc1F (centres undefined) | . | -14%
O=C1NC(=O)[C@@H]2C3c4ccccc4C=CN3[C@H](C(=O)c3cccs3)[C@H]12 (some centres undefined) | -6% | -33%
CCN(CC)Cc1cc(C(=O)O)c(-c2ccccc2)o1 | 2% | -17%
O=C(NC1CC(=O)N(c2cccc(F)c2)C1)C(c1ccccc1)c1ccccc1 (centres undefined) | . | 3%
Cc1ccc(NC(=O)CCS(=O)(=O)c2ccc(Br)cc2)nc1 | 16% | 16µM*
CC(C)C(=O)Nc1ccc(N2CCCC2)cc1 | 6% | 35µM*
O=C1NC(=O)C(c2ccccc2[N+](=O)[O-])=C1Nc1ccc(O)c(Cl)c1 | -4% | 7.1µM*
CCOC(=O)C1=C(N)OC(C)=C(C#N)C1c1ccco1 (centres undefined) | 2% | -23%
CC(C)CCNC(=O)CCc1nnc(Cc2c[nH]c3ccccc23)o1 | -1% | 13µM*
N#Cc1c(NCCN)nc(-c2ccco2)c2c1CCCC2 | -16% | 8%
O=C(NCC(c1ccc2c(c1)OCO2)N1CCN(c2ccccc2)CC1)c1ccccc1 (centres undefined) | . | 12%
CCOc1ccc(OCC(=O)OCn2c(SC)nnc(C)c2=O)cc1 | -5% | 10%
CCN1C(=O)[C@H]2[C@@H](c3ccc(-c4ccc5c(c4)OCO5)c(OC)c3)N[C@@](Cc3ccccc3)(C(=O)OC)[C@H]2C1=O | -1% | -23%
CN1C(=O)NC(=O)/C(=C/c2ccc([N+](=O)[O-])o2)C1=O | 1% | 5µM*
COc1cccc(OCCSc2nc3ccccc3n2CC(=O)N2CCCCC2)c1 | . | 0%
CC(=O)n1cc(C(C[N+](=O)[O-])SCCN)c2ccccc21 (centres undefined) | -34% | 8.9µM*
Cc1ccccc1NC(=O)CSc1nnc(-c2ccco2)n1N | . | -9%
CC(C)CCN(Cc1ccco1)C(=O)Cn1ncc2c([nH]c3ccccc32)c1=O | . | -27%
COc1cc(NC(=S)N(C)C)c(OC)cc1Cl | 0% | 16%
CSc1ccc(CCNC(=O)C(C)n2c(C)c3cnn(-c4ccccc4)c(=O)c3c2C)cc1 (centres undefined) | . | 1%
CC(C)NC(=O)c1cc(-c2ccco2)on1 | -4% | -1%
COc1ccc(OC)c2c(=O)cc(C(=O)O)[nH]c12 | 0% | 3%
SMILES | SARS PLpro yeast | Sm TGR block
COc1ccc(Cl)cc1NC(=O)CN1C(=O)CCS(=O)(=O)c2ccccc21 | 19% | 50µM*
COc1ccc(-c2cc3ccc(O)c(CN4CCN(C)CC4)c3oc2=O)cc1OC | . | -16%
COc1ccc(C(=O)NC(=S)Nc2ccc(CN3CCOCC3)cc2)cc1Br | 28% | 14µM*
Cc1nc2ccn(Cc3cccs3)c(=O)c2cc1C(=O)N1CCN(c2ccccc2F)CC1 | . | -4%
CCc1ccccc1NC(=O)CSc1nnc(-c2cc(OC)c(OC)c(OC)c2)o1 | . | -3%
O=C1CCCC(O)=C1Sc1ccccc1C(=O)O | 1% | .
CCC(Sc1nc2ccccc2c2nc(CCc3c(C)n[nH]c3C)nn12)C(=O)Nc1ccc(F)cc1 (centres undefined) | . | 6%
COCCNC(=O)CN1C(=O)CCn2nc(-c3cn(C)c4ccccc34)cc21 | . | -4%
CCc1ccc(NC(=O)Cn2c(=O)n(CCC(=O)NCCc3ccc(OC)c(OC)c3)c(=O)c3ccccc32)cc1 | . | -2%
CCN(CC)C(=O)Cn1c(=O)n(CCCCCC(=O)NCc2ccc(C)cc2)c(=O)c2sccc21 | . | -1%
O=C1C2=C(C(=O)c3ccccc31)C1O[C@](CCCCN3C(=O)c4ccccc4C3=O)(Cc3ccccc31)O2 | -5%[6.58 µM] | ?
CCCC(=O)OC1=CN(Cc2ccccc2)S(=O)(=O)c2ccccc21 | . | 2%
O=C(NC(=S)Nc1cnc2ccccc2c1)c1ccccc1 | -3% | ?
CCc1ccccc1NC(=O)CCS(=O)(=O)c1cccc2nonc12 | . | -30%
CSc1nnc(C)c(=O)n1COC(=O)/C=C/c1ccc2c(c1)OCO2 | 0% | 25µM*
CC(=O)O[C@H]1CCC2C3CCC4=CC(=O)CCC4=C3C=C[C@@]21C (some centres undefined) | 0% | 5µM*
CCOc1ccc(CN2CCN(C3CCC3)CC2CCO)cc1 (centres undefined) | -3% | 13µM*
CCN1C(Nc2ccccc2)=NC[C@@H]1Cc1ccccc1 | -1% | 25µM*
O=[N+]([O-])/C(C(Cl)=C(Cl)Cl)=C(\Nc1ccc(F)cc1)n1cncn1 | -11% | 8.9µM*
C=CCn1c(SCC(=O)Nc2ccc(C(=O)O)cc2)nc2scc(-c3ccccc3)c2c1=O | -30% | .
Cn1c(=O)c2cc(C(=O)N3CCN(c4cccc(C(F)(F)F)c4)CC3)sc2c2ccccc21 | . | 5%
O=C(O)c1ccccc1Nc1cc(Cl)c2nonc2c1[N+](=O)[O-] | 7% | 0.45µM*
CCC(C)NC(=O)c1ccc2c(c1)S(=O)(=O)c1ccccc1C2=O (centres undefined) | 0% | 18µM*
NS(=O)(=O)c1ccc(Sc2ccccn2)c([N+](=O)[O-])c1 | 0% | 2%
Cc1ccc(-n2ncc(C(=O)NCc3ccco3)c2C2CCN(C(=O)OC(C)(C)C)CC2)cc1C | . | -9%
SMILES | SARS PLpro yeast | Sm TGR block
Cc1ccc(-c2nnc(Nc3ccc(F)cc3)c3ccccc23)cc1S(=O)(=O)N1CCN(C)CC1 | . | 2%
Cc1ccc(Cn2ccnc2SCC(=O)Nc2ccccc2C(F)(F)F)cc1 | . | 3%
Cc1ccccc1NNC(N)=S | 0% | -11%
Cc1oc(-c2ccc(Cl)cc2)nc1CS(=O)CC(=O)N1CCC2(CC1)OCCO2 (centres undefined) | 6% | 20µM*
CC1CCC2(CC1)NC(=O)N(CC(=O)Nc1sc3c(c1C(N)=O)CCC3)C2=O (centres undefined) | 0% | 40µM*
COc1ccc(OC)c(COC(=O)c2cccc(S(=O)(=O)N3CCCCC3)c2)c1 | -8% | .
CC1CCN(C(=O)COC(=O)/C=C/c2ccco2)CC1 | 2% | .
COc1ccc(N2CSC3=C(C#N)C(c4cc(OC)c(OC)cc4OC)CC(=O)N3C2)c(OC)c1 (centres undefined) | 0% | 6.3µM*
Cc1ccc(CNC(=O)CSc2c(C(C)C)cnc3c2c(=O)n(C)c(=O)n3C)cc1 | . | -1%
COc1ccc(CNC(=O)c2cc3c(=O)n4cccc(C)c4nc3s2)cc1 | . | -5%
COc1cccc(C(=O)NCC(c2ccc3c(c2)OCO3)N2CCN(C)CC2)c1 (centres undefined) | . | 8%
COc1cccc(N2CCN(C(=O)c3cc4c(s3)-c3c(C)cccc3OC4)CC2)c1 | . | 6%
CCn1c(=O)c2cc(C(=O)N3CCN(c4cccc(OC)c4)CC3)sc2c2ccccc21 | . | 2%
Cc1ccc(Sc2ccc(C(=O)N(C)C)cc2[N+](=O)[O-])cc1 | -1% | .
